Hits are enriched below; roughly 12% of the tested compounds scored in any of these assays.
HP1b binding inh – blocks HP1-beta chromodomain binding to methylated histone tails; P83916; AlphaScreen HP1-beta / biotin-H3K9me3 peptide binding; Potency, µM (titrated, usually from 114 µM), inactives show top-dose activity change, negative = inhibition, hits mostly inhibitors; actives 0.56% (n = 390,000); note: nearly all actives have a fitted effect of over 70% in size
Target sequence (P83916 whole entry, looked up): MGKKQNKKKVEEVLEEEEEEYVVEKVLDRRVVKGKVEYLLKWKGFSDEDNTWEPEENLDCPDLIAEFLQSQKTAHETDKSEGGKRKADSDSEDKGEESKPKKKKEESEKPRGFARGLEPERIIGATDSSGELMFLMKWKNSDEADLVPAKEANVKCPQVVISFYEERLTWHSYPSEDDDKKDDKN
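AlphaScreen: HP1-beta (50 nM) preformed 30 min with biotin-H3(1-18)K9me3 peptide (50 nM) in PBS pH 7.4, 0.01% Tween-20. Compound added for 30 min at RT, then streptavidin donor/nickel chelate acceptor beads (10 ug/mL) for 30 min.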
L3MBTL1 block – blocks human L3MBTL1. Q9Y468. AlphaScreen L3MBTL1–H3K9me1 peptide binding. Potency, µM (top dose mostly 57.1 µM), for the others: at the top dose activity, negative = inhibition, hits mostly inhibitors. actives 0.66% (n = 230,000). AID 485360; note: % is set by controls: 0 for no effect and ±100 for the full control effect; nearly all actives have a fitted effect of over 60% in size
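L3MBTL1 (50 nM) pre-complexed 30 min with biotinylated H3(1-15)K9me1 peptide (75 nM), then compounds added for 30 min at room temperature; AlphaScreen streptavidin donor/nickel chelate acceptor beads (10 ug/mL final) read after 30 min dark incubation.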
Sfp PPTase inh – blocks B. subtilis Sfp PPTase activity | Q9F4F7 | Biochemical Sfp PPTase activity, qHTS | Potency, µM, for inactives: largest response in the series, negative = inhibition, hits mostly inhibitors | actives 3.5% (n = 310,000) | AID 1490;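 note: the enzyme is Sfp with the accession as filed and its product quenches rhodamine fluorescence; 0% = enzyme reaction without inhibitor and -100% = no enzyme wells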
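Fluorescence-quenching assay with 15 nM Sfp, 5 uM rhodamine-CoA and 12.5 uM BHQ-2-labelled ybbR peptide in pH 7.6 Hepes/MgCl2 buffer. Enzyme was pre-incubated with compound for 15 min at room temperature. Rate was taken from the 30-min fluorescence change (525/598 nm).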
G9a block – G9a (human) methyltransferase inhibition | Q96KQ7 | G9a H3K9 monomethylation, AlphaScreen, 2 h | Potency, µM (series often up to 102 µM), for inactives: at the top dose activity, negative = inhibition, usual class: inhibitors | actives 8.8% (n = 350,000); note: % is set by controls: 0 for no effect and ±100 for the full control effect; nearly all actives have a fitted effect of over 75% in size
Target sequence (Q96KQ7 913-1193 limits assumed): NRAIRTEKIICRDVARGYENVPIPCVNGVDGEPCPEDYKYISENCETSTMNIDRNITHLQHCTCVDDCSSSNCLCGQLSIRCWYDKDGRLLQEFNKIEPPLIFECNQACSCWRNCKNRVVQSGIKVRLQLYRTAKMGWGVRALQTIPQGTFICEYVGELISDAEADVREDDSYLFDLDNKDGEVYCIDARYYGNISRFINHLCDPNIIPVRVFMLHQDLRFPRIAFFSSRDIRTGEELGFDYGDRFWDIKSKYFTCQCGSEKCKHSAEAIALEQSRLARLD
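G9a (20 nM) was preincubated 15 min with compound, then reacted 2 h at room temperature with 500 nM biotin-H3K9 peptide and 20 µM SAM. Monomethyl-H3K9 detected by AlphaScreen using anti-H3K9me1 antibody.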
BAZ2B block – inhibitors of human BAZ2B bromodomain. Q9UIF8. AlphaScreen BAZ2B-H3K14Ac peptide displacement. Potency, µM (highest dose often 114 µM), for inactives: top-dose activity change, negative = inhibition, hits mostly inhibitors. actives 4.4% (n = 360,000). AID 504333; note: % is set by controls: 0 for no effect and ±100 for the full control effect; nearly all actives have a fitted effect of over 60% in size
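Complex of BAZ2B and biotin-H3K14Ac (50 nM apiece) forms over 30 min at RT, then faces library compounds up to 110 uM for another 30 min; AlphaScreen beads added, 20 min dark incubation, luminescence read.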
JMJD2A Tudor – JMJD2A Tudor domain (human) inhibition. O75164. AlphaScreen JMJD2A-Tudor / H3K4me3 peptide binding. Potency, µM (titrated, usually from 114 µM), inactives show at the highest dose activity change, negative = inhibition, hits mostly inhibitors. actives 4.4% (n = 390,000). AID 504339; note: % is set by controls: 0 for no effect and ±100 for the full control effect; nearly all actives have a fitted effect of over 50% in size
* = called active by the depositor; ? = inconclusive; . = no result shown; [ ] = another dose, or the depositor's remark. Calls come from the whole dose curve; as a rule, active = well fitted curve in the direction sought with a large enough effect; inconclusive = small, poorly fitted or top-dose-only effect, or another doubt; inactive = no such curve, though single readings can be large; an effect the other way counts as inactive or inconclusive. Potency is the fitted concentration of half-maximal effect.

SMILES | HP1b binding inh | L3MBTL1 block | Sfp PPTase inh | G9a block | BAZ2B block | JMJD2A Tudor
Cc1ccc(-c2cn(CCN)c(-c3ccncc3)n2)cc1 | 13% | 0% | . | -6%[2.33 µM] | ? | ?
CCC(C)N(CCNC(=O)CC1Oc2ccc(C)cc2NC1=O)C1CCCCC1 (stereo not given) | 36% | . | -2% | 50µM* | 9% | -14%
Cc1ccc(C(=O)NNC(=S)Nc2cccc(Cl)c2Cl)cc1[N+](=O)[O-] | -7% | . | -10% | 5%[12.7 µM] | -23% | -7%
Nc1nc(-c2cc3c(cc2Cl)OCCO3)cs1 | 5% | -5% | 2% | 14µM* | ? | -23%
O=c1[nH]c(CSc2nnc(COc3ccccc3)n2-c2ccccc2)nc2ccccc12 | -18% | ? | ? | 4.5µM* | 3% | ?
COC(=O)CN1C(=O)[C@@H]2[C@H](C1=O)[C@@H]1CC(C(=O)OC)=C[C@@H](C(=O)OC)C3C1=C(C(=O)[C@@]3(C)NC(=O)c1ccccc1)[C@@H]2C (stereo not given in full) | 21% | . | -1% | . | . | -7%
COc1ccc(N2CCN(C(=O)C3CCN(S(=O)(=O)c4ccc(F)cc4)CC3)CC2)cc1 | 6% | ? | 1% | ? | ? | -28%
CC(C)(C)OC(=O)N1CCC(NC(=O)c2[nH]cnc2C(=O)Nc2ccc(Cl)cc2)CC1 | 55% | 8% | . | -4%[0.501 µM] | 10% | -19%
C#CCOCCOCCOCCNc1nc(N2CCN(C(=O)[C@H]([C@@H](C)CC)n3cc(CCCN=C(N)N)nn3)CC2)nc(N2CCN(C(=O)[C@H](Cc3ccc(O)cc3)n3cc(CCO)nn3)CC2)n1 | 28% | 5% | -12% | 45µM* | ? | ?
COc1ccc2c(c1)NC(c1ccc(Cl)cc1)=NC(c1cccs1)=N2 | ? | . | . | ? | -28% | 14µM*
COc1cccc(N(CC(=O)N2CCN(c3ccccc3OC)CC2)S(C)(=O)=O)c1 | 17% | . | 15% | 79µM* | 4% | -7%
CC1(C)CC2(C)OC(=N)C1(C#N)C2(C#N)C#N (stereo not given) | 34% | 0% | -5% | 56µM* | -5% | -3%
CCNc1nc(Cl)nc(-c2cn(-c3ccccc3)c3ccccc23)n1 | 41% | -24% | ? | 71µM* | 13% | -9%
O=C(Cn1ncc2c3ccccc3n(Cc3cccc(Cl)c3)c2c1=O)NC1CCCCCC1 | 22% | . | . | 3%[59 µM] | ? | ?
Oc1ccc(-c2cn3c(n2)SCC3)cc1O | ? | . | 18µM* | 1.1µM* | ? | 11µM*
Cc1ccc(NC(=S)NC(NC(=O)c2ccccc2C)C(Cl)(Cl)Cl)c(C)c1 (stereo not given) | 57% | 8% | 21% | ? | -26% | -5%
CC(NC(=O)c1cccs1)c1ccccc1 (stereo not given) | 36% | . | . | . | . | -5%
CCOC(=O)c1c(NC(=O)CSc2ncccn2)sc2c1CC(C)(C)NC2(C)C | 19% | . | 24% | -5% | -22% | -22%
CC(C)(C)OC(=O)N1CCC(c2c(C(=O)NCCN3CCCC3)cnn2-c2ccc(Cl)cc2)CC1 | 11% | . | . | -7%[59 µM] | 11%[57.1 µM] | -14%
CCOc1cc(CNCc2cccnc2)ccc1OCC(=O)NC(C)(C)C | 28% | 2% | 24% | 50µM* | ? | -21%
Cc1ccc(C(=O)NCC(=O)OCC(=O)NC(C)C2CC3CCC2C3)cc1 (stereo not given) | 28% | 3% | . | 28µM* | 16% | -11%
CC(=O)Nc1ccc(S(=O)(=O)NCCC(=O)NCCCc2ccccc2)cc1 | 11% | 0% | . | -4%[2.33 µM] | 5% | -19%
Clc1ccc(SCc2cn3ccccc3n2)cc1 | 16% | -15% | 10% | -30% | -22% | -19%
Cc1c(C(=O)OC2CCCC2)[nH]c2c1C(=O)CC(c1ccco1)C2 (stereo not given) | 4% | -24% | -14% | ? | ? | ?
CCOC(=O)C1CCN(C(=O)CSc2ccccc2)CC1 | ? | . | 17% | 5%[12.7 µM] | 2% | 50µM*
SMILES | HP1b binding inh | L3MBTL1 block | Sfp PPTase inh | G9a block | BAZ2B block | JMJD2A Tudor
O=[N+]([O-])c1cc(/C=N\Nc2nccs2)ccc1O | . | . | 14µM* | -6%[2.33 µM] | 4µM* | .
COC(=O)c1ccc(CCc2cc(O)c(Br)cc2O)cc1 | ? | . | . | . | . | 2.8µM*
N#Cc1c(Nc2ccccc2C(F)(F)F)s[nH]c1=O | 24% | -3% | 3.5µM* | 14µM* | -11% | -13%
N#Cc1c(Nc2ccccc2Cl)s[nH]c1=O | 30% | 51% | 4µM* | . | -4% | -16%
Cc1nnc2ccc(-c3cccc(NS(=O)(=O)c4ccccc4[N+](=O)[O-])c3)nn12 | 28% | 37% | . | 50µM* | -34% | 2%
CCc1cccc2nc3c(c([Si](CC)(CC)CC)c12)Cn1c-3cccc1=O | . | . | 79µM* | . | . | .
CCc1nn2c(=O)cc(COC(=O)c3cccc(NC(=O)c4cccs4)c3)nc2s1 | 7% | . | . | 13%[59 µM] | -2% | -16%
COc1ccc(-c2csc3ncnc(N4CCN(c5ccccc5Cl)CC4)c23)cc1 | 22% | . | 5% | -16% | -22% | -10%
COc1ccccc1N=C1SCC(=O)N1Cc1ccco1 | -9% | -7% | 5% | 4%[59 µM] | ? | -21%
